CD11b adhes enh – enhancers of CD11b/CD18 adhesion to fibrinogen, primary screen, K562 cells, luminescence; activation, % at 10 µM; ATPlite luminescence; 93,000 tested, 0.07% active;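 active = 10 µM primary screen giving 50% or more activity, confirmed by 40% or more on retest at that dose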
Mac1 fbg inh – inhibitors of CD11b/CD18 adhesion to fibrinogen, primary screen, K562 cells, luminescence; ATPlite luminescence; Mn2+ added to activate the integrin; inhibition, % at 10 µM; 93,000 tested, 0.54% active;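 active = primary inhibition of 50% or more at 10 µM, then 40% or more on retest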
E coli WT exp – growth inhibitors of wild-type E. coli, primary screen, strain BW25113, expanded library, OD600. 98,000 tested, 0.15% active. OD600 absorbance. AID 710, 2007. growth inhibition, % at 100 µM;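 active = growth inhibition above about 50% at one test dose, limit read from the data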;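 note: growth measured after 20 h incubation at 37 °C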
Cav32 inh – Cav3.2 calcium influx blockers – cell-based, Fluo-4 calcium fluorescence, FDSS, MLSMR library, primary screen | Voltage-dependent T-type calcium channel subunit alpha-1H (Homo sapiens), O95180 | Cav3.2-expressing cells; hits give low values | B-score at 10 µM | 100,000 tested, 4% active | AID 449739, 2010;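 active = single-dose well whose peak fluorescence ratio is a statistical outlier from its plate by either plate-standardised score or position-corrected B-score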
The depositor's hits bear a star; nt = no result given. Only a selection was taken, and hits are over-represented in it overall.

SMILES	CD11b adhes enh	Mac1 fbg inh	E coli WT exp	Cav32 inh
C=CCn1c(COc2ccc(Cl)cc2)nnc1SCc1ccc(C#N)cc1	1.8	0.9	-5.0	-7.73*
CC(=O)Nc1ccc(Br)cc1C(=O)C(=O)O	0.0	-4.2	nt	nt
CC1=CC(C)(C)N2C(=O)C3(N=C(N)NC(Nc4ccccc4)=N3)c3cc(C)cc1c32 (centres undefined)	4.6	-52.4	-1.0	-3.71*
c1cc(CN2CCCCC2)cc(OCCCNc2nc3ccccc3s2)c1	nt	nt	nt	-4.34*
N#CCSc1n[nH]c2nc3c(c(=O)n12)C1(CCCC1)Cc1ccccc1-3	-7.3	78.3*	7.0	-0.671
Cc1c(-c2cccc(NC(=O)c3cccs3)c2)nc2ncccn12	-0.2	8.4	nt	nt
Cn1cc(C(=O)c2ccc(Cl)cc2Cl)cc1C(=O)N/N=C(\N)COc1ccc(F)cc1	-4.5	3.8	-5.0	-6.12*
CC(C)c1ccc(-c2nn(-c3ccccc3)cc2C2C(C#N)=C(N)OC3=C2C(=O)CC(C)(C)C3)cc1 (centres undefined)	nt	nt	-16.0	-5.26*
Cc1ccc(C(C(=O)NCc2ccco2)N(CCc2ccccc2)C(=O)Cn2nnc3ccccc32)o1 (centres undefined)	0.9	4.2	1.0	-5.6*
Cc1ccc(-n2nc(C)c(C3C(C#N)=C(N)OC4=C3C(=O)CCC4)c2Cl)cc1 (centres undefined)	-3.9	3.1	nt	nt
C#CCn1c(S(=O)(=O)Cc2ccc(OC)cc2)nc(-c2ccccc2)c1-c1ccccc1	nt	nt	-11.0	-5.14*
CN(C)S(=O)(=O)N(CC(=O)Nc1ccccc1)c1ccccc1	nt	nt	nt	-0.276
CC1=C(C)CS(=O)N(S(=O)(=O)c2ccc(Cl)cc2)C1 (centres undefined)	nt	nt	5.0	-7.42*
Cc1ccc2nc(-c3ccccc3)cn2c1	-7.4	68.7*	12.0	-0.748
COn1c(SCc2ccc(C)cc2C)nc2ccccc2c1=O	nt	nt	-3.0	-2.05
O=C(CCc1ccc(S(=O)(=O)N2CCOCC2)cc1)Nc1nc(COc2ccccc2)cs1	-4.9	87.4*	-18.0	nt
O=C(/C=C/c1ccccc1)c1cc(Br)ccc(=O)c1O	-2.9	88.0*	37.0	-4.69
Cc1cc(C)c(NC(=O)c2ccc(CN3CCc4ccccc4C3)cc2)c(C)c1	-2.3	39.8	-6.0	-4.34*
COc1ccc(N2CCN(c3nc4ccccc4nc3NS(=O)(=O)c3ccccc3)CC2)cc1	-5.0	15.4	-4.0	-4.2*
CC1=C(C(=O)Nc2ccc([N+](=O)[O-])cc2)C(c2cccc(C(F)(F)F)c2)NC(=S)N1c1ccccc1 (centres undefined)	-0.7	3.2	-7.0	-6.68*
O=C1/C(=C/c2ccncc2)SC(=S)N1C1CCS(=O)(=O)C1 (centres undefined)	nt	nt	54.0*	0.766
O=S(=O)(Nc1ccc(Cc2ccncc2)cc1)c1cccs1	-4.3	9.0	12.0	-0.00804
CCOC(=O)C1CCCN(c2c(C(=O)c3ccccc3)cnc3ccc(OC)cc23)C1 (centres undefined)	nt	nt	nt	-6.78*
O=C(c1cc2sccc2n1Cc1ccccc1)N1CCCc2ccccc21	7.1	32.3	-15.0	-6.85*
NC(=O)c1ccsc1NC(=O)COC(=O)Cc1cccc2ccccc12	-8.4	84.4*	-2.0	-1.84
SMILES	CD11b adhes enh	Mac1 fbg inh	E coli WT exp	Cav32 inh
Cc1ccc(NC(=O)COc2ccc3oc4c(c3c2)CCCC4)nc1	19.9	14.0	-6.0	0.615
O=C(Cc1ccc(Br)cc1)OCC(=O)N1CCc2ccccc2C1	-0.8	3.2	nt	nt
O=C(NCCc1ccccc1F)[C@@H]1CSC2c3ccccc3C(=O)N21 (some centres undefined)	0.2	-10.4	-7.0	-8.21*
COc1ccccc1NC(=O)N(Cc1ccco1)Cc1cc2cc(C)cc(C)c2[nH]c1=O	-3.9	2.9	-4.0	-5.11*
CCOC(=O)Cn1c(S(=O)(=O)Cc2ccccc2)nc2ccccc21	1.5	-7.6	3.0	0.819
Cc1cccc(C)c1NC(=O)/C(=C/c1ccco1)c1ccccc1	8.5	10.0	1.0	-8.61*
C/C(CC(=O)NCc1ccco1)=N\NC(=O)COc1ccc(C)cc1	-5.8	-15.1	nt	nt
NS(=O)(=O)c1ccc(NC(=S)NCc2ccc(Cl)cc2)cc1	nt	nt	-1.0	-1.2
CC(C)CNC(=S)NC1CC2CCCC(C1)N2Cc1cccs1 (centres undefined)	3.0	3.4	7.0	0.761
COc1ccc(-n2c(Cc3cccn3C)nnc2SCC(=O)N2CCCc3ccccc32)cc1	2.2	14.7	-10.0	-2.39
O=C(O)C1=C[C@H](c2ccc(F)cc2)C[C@H](OCc2ccc(CO)cc2)O1	nt	nt	nt	0.0786
COc1ccccc1NC(=O)CCn1c(=O)sc2ccccc21	nt	nt	nt	-0.15
COC(=O)NC(=S)Nc1ccc(Oc2ccc(Cl)cc2Cl)c(Cl)c1	nt	nt	nt	-0.0795
O=C(C1CC(c2cccc(Br)c2)=NO1)N1CCc2ccccc2C1 (centres undefined)	nt	nt	-16.0	-4.37*
CCOC(=O)Cn1c(=NC(=O)CSC(C)=O)sc2cc(F)ccc21	6.7	-0.5	-1.0	-7.51*
CCCSc1nc2c(=O)[nH][nH]c(=O)c2n1Cc1ccccc1	nt	nt	nt	-0.115
Cc1ccc2c(c1)c(C)c(C)n2CC(O)Cn1nnc2ccccc21 (centres undefined)	-3.2	7.8	-1.0	-4.74*
COc1ccc(C2/C=C\CN(C(=O)C3CCCC3)CC(=O)N2Cc2ccc(F)cc2)cc1 (centres undefined)	nt	nt	nt	-0.01
O=P(CCCCCCCCCP(=O)(c1ccccc1)c1ccccc1)(c1ccccc1)c1ccccc1	12.9	12.8	-24.0	-9.56*
Cc1cc(NC(=O)CSc2c(C)[nH]c3ccccc23)no1	-0.1	-19.5	-3.0	-5.62*
CC(C)(C)OC(=O)NCCCCCNC(=O)c1[nH]cnc1C(=O)N[C@@H](CCCCNC(=O)OC(C)(C)C)C(=O)OC(C)(C)C	nt	nt	nt	-2.66*
OCCn1c(SCCOc2ccccc2F)nc2ccccc21	-2.5	-17.9	-1.0	-1.23
Cc1nn(Cc2c(F)c(F)c(F)c(F)c2F)c(C)c1NC(=O)c1c(-c2ccccc2)nn(-c2ccccc2)c1C	nt	nt	-14.0	0.315
CCc1ccc(-c2nc(CSCC(=O)N3CCN(c4ccccn4)CC3)c(C)o2)cc1	nt	nt	-2.0	-6.83*
COc1ccc(CNC(=O)c2nnn(Cc3ccc(OC)cc3)c2N)cc1	nt	nt	-5.0	-5.24*
O=C(Nc1ccc(C(F)(F)F)cc1Cl)c1ccc(Cn2cc(Br)cn2)o1	-8.8	12.4	1.0	-3.15
c1ccc2sc(N3CN(CCN4CCOCC4)CN(c4nc5ccccc5s4)C3)nc2c1	-0.5	11.9	-5.0	-5.71*

Screening results deposited in PubChem BioAssay by several laboratories.
